Assay results published in PubChem BioAssay.
A number with no mark means an inactive call. The source made the active and inactive calls. No stated cut-off is given here; in the data, active means fold change permeability below about 0.7 or above about 1.3; inactive means in between.

experiment: compounds altering in vitro BBB leakiness – cell-based, FITC-avidin fluorescence, HTS, primary screen (AID 1963498); details: brain endothelial barrier, actives lie on both sides; further: test concentration not given here

SMILES	fold change permeability
CC(C(=O)O)c1ccc(CC2CCCC2=O)cc1 (centres undefined)	1.5 (active)
OCc1ccc(-c2nn(Cc3ccccc3)c3ccccc23)o1	2 (active)
CN1CCN(C2=Nc3cc(Cl)ccc3Nc3ccccc32)CC1	1.2
COc1cc2c[n+](C)c3c4cc5c(cc4ccc3c2cc1OC)OCO5	1.1
CCN(c1nc(N)c(C(=O)N=C(N)N)nc1Cl)C(C)C	1.4 (active)
COCCOC(=O)C1=C(C)NC(C)=C(C(=O)OC/C=C/c2ccccc2)C1c1cccc([N+](=O)[O-])c1 (centres undefined)	1.2
COc1ccc(-c2cc(=O)c3c(O)c(OC)c(OC)cc3o2)cc1O	1.6 (active)
O=C1NCC2(CCN(CCc3ccccc3)CC2)O1	1
CCN1/C(=C/C(C)=O)Sc2ccc(O)cc21	1.1
Oc1ccc2c(c1)OC[C@]1(O)Cc3cc(O)c(O)cc3[C@H]21	1.7 (active)
[Li+]	1
CCN(CC)CCNC(=O)c1cc(S(C)(=O)=O)ccc1OC	0.9
NC(N)=NC(=O)c1nc(Cl)c(N2CCCCCC2)nc1N	1.1
NC(N)=N/N=C/c1c(Cl)cccc1Cl	1
Cc1ccc(C(=O)Nc2cnc(N3CCC(C(N)=O)(N4CCCCC4)CC3)c(C(=O)O)c2)cc1	1
CCCCCCCCCCCCCCCCCCc1ccc(C(=O)/C=C/C(=O)O)cc1	1.2
O=C(c1cc(O)c(O)c([N+](=O)[O-])c1)c1ccccc1F	1.7 (active)
O=[N+]([O-])c1cccc2cn[nH]c12	1
COc1cc(CC(=O)O)ccc1O	1.1
CC(O)C(O)[C@H]1CNc2nc(N)[nH]c(=O)c2N1 (some centres undefined)	1.4 (active)

SMILES	fold change permeability
O=C(O)CP(=O)(O)O	1
Nc1nc(Nc2ccccc2)nc2c1ncn2[C@@H]1O[C@H](CO)[C@@H](O)[C@H]1O	0.8
COc1ccc(Cl)cc1C(=O)NCCc1ccc(S(=O)(=O)NC(=O)NC2CCCCC2)cc1	0.7 (active)
N#Cc1cc2nc(O)c(O)nc2cc1[N+](=O)[O-]	1.2
O=C(O)c1cccnc1Nc1cccc(C(F)(F)F)c1	0.9
CCCCCCCCCCCC(=O)c1c(O)c(C(=O)CCCCCCCCCCC)c(O)c(C2CC(c3ccc(O)cc3)Oc3cc(O)ccc32)c1O (centres undefined)	1.4 (active)
COc1cc2nc(N(C)CCCNC(=O)C3CCCO3)nc(N)c2cc1OC (centres undefined)	1
CCCN(CCC)C(=O)C(CCC(=O)O)NC(=O)c1ccccc1 (centres undefined)	0.7 (active)
O=C1Nc2ccc(I)cc2/C1=C/c1cc(Br)c(O)c(Br)c1	0.7 (active)
O=C(O)[C@H](CC(=O)N1C[C@H]2CCCC[C@H]2C1)Cc1ccccc1	1.2
NC[C@@H]1O[C@H](C23CC4CC(CC(C4)C2)C3)Cc2c1ccc(O)c2O	1.1
CCOC(=O)c1ccc(C#Cc2ccc3c(c2)C(C)(C)CCS3)nc1	2.1 (active)
CC(=O)OCC1=C(C(=O)O)N2C(=O)[C@@H](NC(=O)Cc3cccs3)[C@H]2SC1	0.8
CCCCCOC(=O)Nc1nc(=O)n([C@@H]2O[C@H](C)[C@@H](O)[C@H]2O)cc1F	1.4 (active)
O=C(O)/C=C\C(=O)Nc1ccc(Oc2cccc(Oc3ccc(NC(=O)/C=C\C(=O)O)cc3)c2)cc1	0.9
Nc1nc(OCc2ccccc2)c2[nH]cnc2n1	1
CC(C(=O)O)c1ccc(C(=O)c2cccs2)cc1 (centres undefined)	0.8
O=C(C(c1ccccc1)c1ccccc1)N1CCN(CC(O)COc2cccc3ncccc23)CC1 (centres undefined)	0.8
CC(=O)N[C@@H](CS)C(=O)O	1.1
